Measurements published in PubChem BioAssay (Tox21).
The source made the active and inactive calls. Calls follow the shape of the dose curve; as a rule, active = well fitted curve in the direction sought with a large enough effect in the repeat runs; inconclusive = weak or mixed curves; inactive = flat fitted curve, though single readings scatter.

Experiment: qHTS assay to test for compound auto fluorescence at 590 nm (red) in HEK293 cells (AID 720679)
Details: red autofluorescence 540/590 nm; series mostly up to 91.3 µM
In short: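 Intensity at 540nm excitation and 590nm emission is reported as Rose Bengal sodium-equivalent autofluorescence. Measurements followed overnight exposure (37C, 5% CO2) of HEK293 cells, 2,000 per well, to 23 nL compound.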
% is scaled to controls: 0 for no effect and ±100 for the full control effect.

Row | SMILES | outcome | fluorescence, % of fluorescent control
1 | CC(C)(C)c1cccc(O)c1 | inactive | –
2 | CCOc1ccccc1N | inactive | –
3 | CCCCCCC | inactive | –
4 | CCN1CC(CCN2CCOCC2)C(c2ccccc2)(c2ccccc2)C1=O (centres undefined) | inactive | –
5 | COC(=O)C(C)O (centres undefined) | inactive | –
6 | O=C1CCCc2ccccc21 | inactive | –
7 | NC(=O)Cc1cccc(C(=O)c2ccccc2)c1N | inactive | –
8 | C=CC1CO1 (centres undefined) | inactive | –
9 | CCN[C@H]1CN(CCCOC)S(=O)(=O)c2sc(S(N)(=O)=O)cc21 | – | 0.0594% [at 18.6 µM] (inactive)
10 | CCCNC(C)C(=O)Nc1c(C)csc1C(=O)OC (centres undefined) | – | -0.0511% [at 18.6 µM] (inactive)
11 | CC(=O)N[C@@H](CC(C)C)C(=O)O | inactive | –
12 | O=C(O[C@@H](C(=O)O)[C@@H](OC(=O)c1ccccc1)C(=O)O)c1ccccc1 | inactive | –
13 | C=CC(C)(O)CC/C=C(\C)CCC=C(C)C (centres undefined) | inactive | –
14 | CC(C)C(=O)OCC(C)(C)C(O)C(C)C (centres undefined) | inactive | –
15 | Cc1ccccc1C(=O)Nc1ccc(C(=O)N2CCCC(O)c3cc(Cl)ccc32)c(C)c1 (centres undefined) | inactive | –
16 | CC(C)C(=O)OC/C=C/c1ccccc1 | inactive | –
17 | CCOC(=O)[C@H](CCc1ccccc1)N[C@@H](C)C(=O)N1Cc2cc(OC)c(OC)cc2C[C@H]1C(=O)O | inactive | –

Row | SMILES | outcome | fluorescence, % of fluorescent control
18 | CCOC(=O)C(Br)c1ccccc1 (centres undefined) | inactive | –
19 | NC/C=C/C(=O)O | inactive | –
20 | CC(C)c1ccccc1 | inactive | –
21 | CCCCCCCCCC/C=C/C#N | inactive | –
22 | COc1ccccc1N1CCN(CCCNc2cc(=O)n(C)c(=O)n2C)CC1 | inactive | –
23 | OCc1c2ccccc2cc2ccccc12 | inactive | –
24 | CC(C)(CO)[C@@H](O)C(=O)NCCC(=O)O | inactive | –
25 | NCCC(O)(P(=O)(O)O)P(=O)(O)O | inactive | –
26 | CN(C)Cc1ccccc1 | inactive | –
27 | CC/C=C\CCOC(=O)CCCCC | inactive | –
28 | COC(=O)c1ccc(OC)cc1 | inactive | –
29 | Cc1cc(S(=O)(=O)O)c(N)cc1Cl | inactive | –
30 | O=C(O)c1ccccc1Nc1cc(Cl)ccc1C(=O)O | inactive | –
31 | CCCCNC(=S)NCCCC | inactive | –
32 | O=C(O)c1cccc(Cl)c1Cl | inactive | –
33 | C=CCc1cc(OC)c(O)c(C(=O)NCCO)c1 | inactive | –
34 | CC(C)(C)c1ccc(OC(=O)c2ccccc2O)cc1 | inactive | –
